Laboratory results reported in the supplement of paper PMC11732987, “Enantioselective OTUD7B fragment discovery through chemoproteomics screening and high-throughput optimisation” (Communications Chemistry, 2025).

Experiments:
Experiment in all cases: log2 ratio of Biotin-Ahx-Ub-VS probe labelling (fragment/DMSO); higher = less target engagement (more negative = stronger competition), active = hit call of the paper (q ≤ 0.05, log2 ratio ≤ -1)
Conditions in all cases: compound concentration: 200 uM; treatment time: 3 h
USP42 = target: T1, USP42 (UniProt Q9H9J4)
T1 sequence (whole entry): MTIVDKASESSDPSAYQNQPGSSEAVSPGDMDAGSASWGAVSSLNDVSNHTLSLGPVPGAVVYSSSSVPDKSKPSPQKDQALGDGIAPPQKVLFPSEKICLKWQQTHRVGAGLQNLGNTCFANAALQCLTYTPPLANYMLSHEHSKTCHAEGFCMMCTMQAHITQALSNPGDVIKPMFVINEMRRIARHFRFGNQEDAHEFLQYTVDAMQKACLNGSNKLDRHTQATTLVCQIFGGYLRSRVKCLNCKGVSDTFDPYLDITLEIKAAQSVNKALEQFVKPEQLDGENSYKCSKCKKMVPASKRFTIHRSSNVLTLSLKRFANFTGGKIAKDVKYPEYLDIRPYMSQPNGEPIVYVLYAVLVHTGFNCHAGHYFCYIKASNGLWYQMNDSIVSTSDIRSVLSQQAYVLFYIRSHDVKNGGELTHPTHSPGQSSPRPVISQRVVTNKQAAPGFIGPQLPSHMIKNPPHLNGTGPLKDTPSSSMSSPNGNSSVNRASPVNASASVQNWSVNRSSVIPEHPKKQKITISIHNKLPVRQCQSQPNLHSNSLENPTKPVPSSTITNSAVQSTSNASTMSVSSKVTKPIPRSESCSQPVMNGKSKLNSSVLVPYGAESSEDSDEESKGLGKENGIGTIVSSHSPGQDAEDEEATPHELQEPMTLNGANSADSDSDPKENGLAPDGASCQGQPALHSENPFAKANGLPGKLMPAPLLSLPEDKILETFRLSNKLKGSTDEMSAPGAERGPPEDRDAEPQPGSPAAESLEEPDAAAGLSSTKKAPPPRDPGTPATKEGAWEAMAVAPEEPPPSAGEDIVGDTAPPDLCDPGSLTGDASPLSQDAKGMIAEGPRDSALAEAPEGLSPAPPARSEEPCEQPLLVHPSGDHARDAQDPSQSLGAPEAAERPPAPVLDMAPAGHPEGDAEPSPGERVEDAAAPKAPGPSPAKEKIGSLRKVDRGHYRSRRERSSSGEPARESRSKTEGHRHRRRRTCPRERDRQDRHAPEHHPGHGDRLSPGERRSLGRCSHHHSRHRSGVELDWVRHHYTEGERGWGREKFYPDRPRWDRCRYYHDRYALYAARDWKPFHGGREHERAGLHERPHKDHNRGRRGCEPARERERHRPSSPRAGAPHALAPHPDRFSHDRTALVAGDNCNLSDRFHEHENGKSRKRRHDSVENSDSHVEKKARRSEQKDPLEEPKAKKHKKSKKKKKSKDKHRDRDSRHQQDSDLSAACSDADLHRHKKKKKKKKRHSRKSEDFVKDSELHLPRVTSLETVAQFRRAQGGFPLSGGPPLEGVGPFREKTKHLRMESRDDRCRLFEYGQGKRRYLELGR
Outline: (§1)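 In triplicate, 495 µg of HEK293T lysate per sample was incubated with fragment at 200 µM or vehicle for 3 h. Biotin-Ahx-Ub-VS was then added to 0.5 µM final for 1 h, and labelled DUBs were captured with NeutrAvidin, digested with LysC and trypsin, and measured by diaPASEF LC-MS/MS. Data are average log2 fragment/vehicle ratios by unpaired t-test from global-median-normalised Spectronaut label-free quantities, restricted to proteins with ≥2 unique peptides.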

USP46 = USP46 (UniProt P62068)
Sequence of USP46 (P62068 whole entry): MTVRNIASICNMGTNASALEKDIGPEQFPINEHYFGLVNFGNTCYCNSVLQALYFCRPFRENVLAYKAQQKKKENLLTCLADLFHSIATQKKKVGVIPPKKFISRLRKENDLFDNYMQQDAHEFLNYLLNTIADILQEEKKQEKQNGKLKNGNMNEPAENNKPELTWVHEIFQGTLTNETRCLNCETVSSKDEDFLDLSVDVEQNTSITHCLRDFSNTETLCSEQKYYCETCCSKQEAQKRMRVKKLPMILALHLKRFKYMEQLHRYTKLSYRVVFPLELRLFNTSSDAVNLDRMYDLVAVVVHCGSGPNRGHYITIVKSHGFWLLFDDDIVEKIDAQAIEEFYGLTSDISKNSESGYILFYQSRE
Outline: as §1

USP47 = target: T2, USP47 (UniProt Q96K76)
T2 sequence (whole entry): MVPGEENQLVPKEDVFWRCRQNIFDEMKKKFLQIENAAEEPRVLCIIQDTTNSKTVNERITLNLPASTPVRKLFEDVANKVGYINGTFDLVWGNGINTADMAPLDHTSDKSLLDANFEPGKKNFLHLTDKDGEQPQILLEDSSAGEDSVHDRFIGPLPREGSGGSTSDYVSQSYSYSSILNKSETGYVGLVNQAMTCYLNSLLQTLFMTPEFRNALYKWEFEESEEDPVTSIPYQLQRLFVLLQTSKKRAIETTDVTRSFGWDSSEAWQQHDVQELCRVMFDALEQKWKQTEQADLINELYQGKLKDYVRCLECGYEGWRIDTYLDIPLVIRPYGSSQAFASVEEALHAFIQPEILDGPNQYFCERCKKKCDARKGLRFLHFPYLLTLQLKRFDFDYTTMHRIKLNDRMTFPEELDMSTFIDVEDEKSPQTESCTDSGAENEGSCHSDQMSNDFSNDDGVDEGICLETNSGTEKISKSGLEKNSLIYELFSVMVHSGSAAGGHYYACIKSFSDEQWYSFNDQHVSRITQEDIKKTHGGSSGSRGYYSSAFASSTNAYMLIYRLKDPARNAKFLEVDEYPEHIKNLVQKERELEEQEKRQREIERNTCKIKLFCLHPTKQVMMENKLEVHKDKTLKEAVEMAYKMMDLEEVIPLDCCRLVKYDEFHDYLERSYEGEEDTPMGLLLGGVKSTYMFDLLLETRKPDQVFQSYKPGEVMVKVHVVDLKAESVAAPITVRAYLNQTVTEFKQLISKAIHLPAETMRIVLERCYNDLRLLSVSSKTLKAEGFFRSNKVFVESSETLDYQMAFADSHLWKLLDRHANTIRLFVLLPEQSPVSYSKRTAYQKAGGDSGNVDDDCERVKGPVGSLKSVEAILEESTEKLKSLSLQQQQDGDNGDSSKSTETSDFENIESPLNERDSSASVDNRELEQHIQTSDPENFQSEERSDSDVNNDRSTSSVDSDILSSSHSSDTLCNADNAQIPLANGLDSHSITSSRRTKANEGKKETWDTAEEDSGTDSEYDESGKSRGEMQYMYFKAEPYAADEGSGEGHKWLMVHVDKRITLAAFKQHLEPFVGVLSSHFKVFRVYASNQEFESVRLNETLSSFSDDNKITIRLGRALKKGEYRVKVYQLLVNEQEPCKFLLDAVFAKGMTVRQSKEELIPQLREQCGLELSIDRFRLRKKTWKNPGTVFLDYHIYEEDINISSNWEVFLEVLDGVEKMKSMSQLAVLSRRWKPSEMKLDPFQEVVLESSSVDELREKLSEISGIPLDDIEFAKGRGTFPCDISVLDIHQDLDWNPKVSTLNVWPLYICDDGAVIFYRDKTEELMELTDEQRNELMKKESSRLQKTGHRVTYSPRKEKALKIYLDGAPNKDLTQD
Outline: as §1

USP48 = target: T3, USP48 (UniProt Q86UV5)
T3 sequence (whole entry): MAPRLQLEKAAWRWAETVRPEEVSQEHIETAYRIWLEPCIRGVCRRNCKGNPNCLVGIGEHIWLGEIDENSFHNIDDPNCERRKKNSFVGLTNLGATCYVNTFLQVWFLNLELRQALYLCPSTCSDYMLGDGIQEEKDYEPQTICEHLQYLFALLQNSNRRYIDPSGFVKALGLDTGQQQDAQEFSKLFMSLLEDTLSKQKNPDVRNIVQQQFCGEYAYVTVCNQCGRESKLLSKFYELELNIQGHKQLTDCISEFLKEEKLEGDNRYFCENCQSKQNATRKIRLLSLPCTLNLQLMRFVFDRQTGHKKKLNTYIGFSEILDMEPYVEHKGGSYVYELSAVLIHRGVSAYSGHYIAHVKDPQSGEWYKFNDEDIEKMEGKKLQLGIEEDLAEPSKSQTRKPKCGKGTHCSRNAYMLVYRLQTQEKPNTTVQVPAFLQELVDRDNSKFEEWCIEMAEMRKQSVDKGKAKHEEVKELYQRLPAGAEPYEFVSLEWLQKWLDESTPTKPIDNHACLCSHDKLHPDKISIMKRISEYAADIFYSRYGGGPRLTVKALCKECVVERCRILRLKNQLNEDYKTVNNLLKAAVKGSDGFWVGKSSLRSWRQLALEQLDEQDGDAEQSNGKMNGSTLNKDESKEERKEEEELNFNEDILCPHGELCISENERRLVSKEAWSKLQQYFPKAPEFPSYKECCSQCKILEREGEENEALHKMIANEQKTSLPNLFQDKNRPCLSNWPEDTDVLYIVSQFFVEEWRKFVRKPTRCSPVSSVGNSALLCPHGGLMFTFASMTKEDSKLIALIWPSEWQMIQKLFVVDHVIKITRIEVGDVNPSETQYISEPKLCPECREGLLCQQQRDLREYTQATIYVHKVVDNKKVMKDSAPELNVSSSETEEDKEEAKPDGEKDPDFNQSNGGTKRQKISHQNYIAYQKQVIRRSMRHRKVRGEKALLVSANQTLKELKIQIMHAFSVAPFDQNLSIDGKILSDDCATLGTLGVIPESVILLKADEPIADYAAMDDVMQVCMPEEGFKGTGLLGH
Outline: as §1

USP5 = target: T4, USP5 (UniProt P45974)
T4 sequence (whole entry): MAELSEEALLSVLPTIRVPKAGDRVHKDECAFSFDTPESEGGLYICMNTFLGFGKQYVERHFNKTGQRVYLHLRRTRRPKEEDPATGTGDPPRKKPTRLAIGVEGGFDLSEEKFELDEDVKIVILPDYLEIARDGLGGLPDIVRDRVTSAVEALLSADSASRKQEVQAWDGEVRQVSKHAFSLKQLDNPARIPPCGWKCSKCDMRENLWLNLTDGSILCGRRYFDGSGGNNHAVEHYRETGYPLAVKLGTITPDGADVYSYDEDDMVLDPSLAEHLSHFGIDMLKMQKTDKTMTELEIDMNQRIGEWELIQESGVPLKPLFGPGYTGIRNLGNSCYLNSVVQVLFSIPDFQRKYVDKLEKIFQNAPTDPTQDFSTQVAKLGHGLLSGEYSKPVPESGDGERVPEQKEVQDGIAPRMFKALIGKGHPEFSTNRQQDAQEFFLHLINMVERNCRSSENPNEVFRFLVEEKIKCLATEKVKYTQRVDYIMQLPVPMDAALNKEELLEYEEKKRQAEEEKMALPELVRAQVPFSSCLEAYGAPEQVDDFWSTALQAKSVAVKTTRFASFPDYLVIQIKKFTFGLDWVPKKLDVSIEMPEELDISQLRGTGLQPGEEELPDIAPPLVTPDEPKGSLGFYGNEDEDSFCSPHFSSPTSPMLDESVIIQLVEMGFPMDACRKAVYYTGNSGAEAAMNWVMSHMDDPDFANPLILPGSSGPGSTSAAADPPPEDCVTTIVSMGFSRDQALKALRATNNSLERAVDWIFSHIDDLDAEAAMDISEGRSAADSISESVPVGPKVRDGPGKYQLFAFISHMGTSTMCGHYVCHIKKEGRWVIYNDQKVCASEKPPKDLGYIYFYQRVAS
Outline: as §1

USP54 = USP54 (UniProt Q70EL1)
Sequence of USP54 (Q70EL1 whole entry): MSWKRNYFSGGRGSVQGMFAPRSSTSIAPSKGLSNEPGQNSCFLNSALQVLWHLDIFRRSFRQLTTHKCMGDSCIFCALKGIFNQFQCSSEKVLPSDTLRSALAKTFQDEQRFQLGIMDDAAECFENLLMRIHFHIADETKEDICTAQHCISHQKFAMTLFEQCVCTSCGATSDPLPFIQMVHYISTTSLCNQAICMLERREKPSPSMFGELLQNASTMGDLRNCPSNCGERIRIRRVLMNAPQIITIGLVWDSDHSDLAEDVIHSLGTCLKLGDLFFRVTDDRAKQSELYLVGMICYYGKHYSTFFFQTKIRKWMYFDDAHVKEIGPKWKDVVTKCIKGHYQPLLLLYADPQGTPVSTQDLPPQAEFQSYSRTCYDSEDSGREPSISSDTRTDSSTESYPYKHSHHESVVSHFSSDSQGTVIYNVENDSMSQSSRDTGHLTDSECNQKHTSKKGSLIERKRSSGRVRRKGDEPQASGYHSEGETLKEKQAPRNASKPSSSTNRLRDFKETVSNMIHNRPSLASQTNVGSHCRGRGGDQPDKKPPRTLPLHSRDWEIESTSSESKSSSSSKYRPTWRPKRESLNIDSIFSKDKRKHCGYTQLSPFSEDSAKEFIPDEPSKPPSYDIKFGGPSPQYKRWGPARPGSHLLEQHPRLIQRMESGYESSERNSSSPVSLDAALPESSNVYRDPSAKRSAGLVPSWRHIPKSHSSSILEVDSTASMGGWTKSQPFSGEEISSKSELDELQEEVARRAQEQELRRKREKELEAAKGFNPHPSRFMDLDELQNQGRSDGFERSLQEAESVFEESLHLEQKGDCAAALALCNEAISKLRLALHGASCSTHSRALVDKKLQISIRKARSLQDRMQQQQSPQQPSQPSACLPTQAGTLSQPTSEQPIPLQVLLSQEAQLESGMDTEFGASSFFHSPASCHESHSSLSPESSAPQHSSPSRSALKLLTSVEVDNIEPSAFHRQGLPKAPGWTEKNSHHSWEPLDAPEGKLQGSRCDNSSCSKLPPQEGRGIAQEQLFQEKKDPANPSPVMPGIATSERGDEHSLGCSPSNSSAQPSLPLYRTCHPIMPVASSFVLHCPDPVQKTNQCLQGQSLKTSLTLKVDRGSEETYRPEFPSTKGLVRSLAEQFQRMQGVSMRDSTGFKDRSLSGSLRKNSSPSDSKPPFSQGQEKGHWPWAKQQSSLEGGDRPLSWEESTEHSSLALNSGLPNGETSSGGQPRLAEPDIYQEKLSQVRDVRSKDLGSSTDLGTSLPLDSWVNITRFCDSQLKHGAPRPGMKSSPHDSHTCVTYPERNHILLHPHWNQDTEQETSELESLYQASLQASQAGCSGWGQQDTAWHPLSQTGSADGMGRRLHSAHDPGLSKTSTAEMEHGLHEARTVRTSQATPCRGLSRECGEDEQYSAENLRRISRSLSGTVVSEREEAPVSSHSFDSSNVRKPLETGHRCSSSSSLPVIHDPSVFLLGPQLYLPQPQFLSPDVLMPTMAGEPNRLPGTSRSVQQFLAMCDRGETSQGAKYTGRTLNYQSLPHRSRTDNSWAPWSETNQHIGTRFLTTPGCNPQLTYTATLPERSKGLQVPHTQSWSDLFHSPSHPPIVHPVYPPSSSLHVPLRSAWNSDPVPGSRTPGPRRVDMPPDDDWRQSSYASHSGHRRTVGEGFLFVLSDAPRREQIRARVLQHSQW
Outline: as §1

USP7 = USP7 (UniProt Q93009)
Sequence of USP7 (Q93009 whole entry, looked up): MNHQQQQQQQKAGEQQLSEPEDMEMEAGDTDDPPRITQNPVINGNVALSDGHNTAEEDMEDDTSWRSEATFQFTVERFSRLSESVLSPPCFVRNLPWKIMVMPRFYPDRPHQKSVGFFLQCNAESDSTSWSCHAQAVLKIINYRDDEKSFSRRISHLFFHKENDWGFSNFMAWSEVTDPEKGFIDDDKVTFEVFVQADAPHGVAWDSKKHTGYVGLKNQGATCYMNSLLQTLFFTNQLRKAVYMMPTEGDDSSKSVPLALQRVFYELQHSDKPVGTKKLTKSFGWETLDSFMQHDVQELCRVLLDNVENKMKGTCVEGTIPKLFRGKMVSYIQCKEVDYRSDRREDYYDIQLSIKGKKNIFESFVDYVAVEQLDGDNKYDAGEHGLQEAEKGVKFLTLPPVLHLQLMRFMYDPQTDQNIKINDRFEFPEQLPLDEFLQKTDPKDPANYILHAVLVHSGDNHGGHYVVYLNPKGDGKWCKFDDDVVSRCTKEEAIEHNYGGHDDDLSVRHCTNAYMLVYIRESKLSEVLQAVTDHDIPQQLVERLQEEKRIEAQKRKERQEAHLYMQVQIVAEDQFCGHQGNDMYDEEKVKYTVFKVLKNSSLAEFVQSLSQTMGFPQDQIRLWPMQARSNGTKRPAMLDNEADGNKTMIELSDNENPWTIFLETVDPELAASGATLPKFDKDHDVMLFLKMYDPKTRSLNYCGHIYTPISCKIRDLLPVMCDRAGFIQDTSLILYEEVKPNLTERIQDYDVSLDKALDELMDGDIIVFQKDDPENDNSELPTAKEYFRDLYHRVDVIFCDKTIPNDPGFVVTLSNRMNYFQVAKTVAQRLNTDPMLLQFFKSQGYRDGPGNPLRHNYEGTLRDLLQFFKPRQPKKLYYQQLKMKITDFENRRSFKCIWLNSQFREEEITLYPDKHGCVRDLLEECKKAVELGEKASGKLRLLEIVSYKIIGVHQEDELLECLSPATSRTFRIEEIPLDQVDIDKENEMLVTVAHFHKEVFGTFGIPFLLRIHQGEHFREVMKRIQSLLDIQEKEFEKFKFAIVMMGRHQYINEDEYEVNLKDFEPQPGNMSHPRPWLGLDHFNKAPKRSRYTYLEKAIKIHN
Outline: as §1

USP8 = target: T5, USP8 (UniProt P40818)
T5 sequence (whole entry): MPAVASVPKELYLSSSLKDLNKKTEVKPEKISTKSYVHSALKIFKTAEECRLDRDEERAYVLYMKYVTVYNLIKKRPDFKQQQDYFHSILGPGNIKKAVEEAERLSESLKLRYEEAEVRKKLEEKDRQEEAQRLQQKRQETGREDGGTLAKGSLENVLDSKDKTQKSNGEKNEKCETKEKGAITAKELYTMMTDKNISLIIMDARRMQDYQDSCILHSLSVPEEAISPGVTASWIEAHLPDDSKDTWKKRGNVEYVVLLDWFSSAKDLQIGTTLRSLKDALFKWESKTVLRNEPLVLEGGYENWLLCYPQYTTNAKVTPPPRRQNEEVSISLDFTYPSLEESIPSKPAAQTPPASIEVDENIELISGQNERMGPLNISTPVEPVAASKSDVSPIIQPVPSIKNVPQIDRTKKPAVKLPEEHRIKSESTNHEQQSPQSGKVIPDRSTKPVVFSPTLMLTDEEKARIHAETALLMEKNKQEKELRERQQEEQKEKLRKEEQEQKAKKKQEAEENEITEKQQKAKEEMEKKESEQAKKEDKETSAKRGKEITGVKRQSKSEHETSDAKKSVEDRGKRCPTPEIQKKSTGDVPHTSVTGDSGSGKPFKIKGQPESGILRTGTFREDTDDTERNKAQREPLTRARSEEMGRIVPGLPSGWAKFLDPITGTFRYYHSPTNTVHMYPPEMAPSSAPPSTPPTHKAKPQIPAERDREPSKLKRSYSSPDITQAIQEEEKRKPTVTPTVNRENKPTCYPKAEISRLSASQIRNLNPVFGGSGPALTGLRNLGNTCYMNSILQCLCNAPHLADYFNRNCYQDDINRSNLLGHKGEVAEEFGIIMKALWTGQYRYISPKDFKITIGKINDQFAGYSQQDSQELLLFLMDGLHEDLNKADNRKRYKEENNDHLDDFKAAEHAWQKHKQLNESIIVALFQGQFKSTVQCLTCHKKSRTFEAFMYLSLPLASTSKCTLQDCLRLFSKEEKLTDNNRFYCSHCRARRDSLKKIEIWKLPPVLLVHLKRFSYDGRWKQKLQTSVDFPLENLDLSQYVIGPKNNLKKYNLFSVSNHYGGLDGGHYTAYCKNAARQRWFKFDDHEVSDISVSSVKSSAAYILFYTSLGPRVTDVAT
Outline: as §1

Measured: log2 ratio of Biotin-Ahx-Ub-VS probe labelling

O=C(CCl)N(C1CCCC1)C1CCS(=O)(=O)C1 (stereo not drawn)
inactive: USP42 0.228 | USP46 -0.0761 | USP47 -0.442 | USP5 0.124 | USP54 -0.384 | USP7 -0.798 | USP8 0.0542
active: USP48 -1.18
